We go through 38 sequences from the OligoGym collection.
Note: reference of the scale not given here.

The target of one assay is GALNT12. As to the kind of experiment: pooled miR-30 sensor sort-seq; sequence = guide strand. The settings on record: shRNA.
Turning to TGAACTTCTGATTCTCTGGGGC, the sensor-assay potency score (higher = more potent) was found to be 0.682.

Sequence TCGATCACATCAATCACCGGGC came in with a sensor-assay potency score (higher = more potent) of -0.0357.

In turn, TCTTCTAGCAGGATATCCGGGG registered a sensor-assay potency score (higher = more potent) of -0.323.

TTCAGCTGCACGAACACTGTTG had a sensor-assay potency score (higher = more potent) of -0.106.

TTTCTTCTCTTTGCACAGCGGG gave a sensor-assay potency score (higher = more potent) of -0.991.

As for TATAGTCAAAGCAGTAGTCTGT, the sensor-assay potency score (higher = more potent) was found to be 0.11.

Sequence TTCTTCTCTTTGCACAGCGGGT returned a sensor-assay potency score (higher = more potent) of -1.37.

With TTACTCACAGCAAACAGCCCAC, the sensor-assay potency score (higher = more potent) is -0.133.

Regarding TATCACTGTAGTCATCTACAAG, the sensor-assay potency score (higher = more potent) is -1.3.

For TAGTCCTTTGTTCTGGAGCATC, the sensor-assay potency score (higher = more potent) is -1.37.

TTCTTCTAGCAGGATATCCGGG showed a sensor-assay potency score (higher = more potent) of -0.589.

TTACACTGGAGCTTGTCCCGGA: the sensor-assay potency score (higher = more potent) was determined as 0.473.

Another assay addresses GALNT14. The assay is described as above. Conditions: shRNA.
Sequence TTGGTGTTCTTTATATACGTGT yielded a sensor-assay potency score (higher = more potent) of -0.309.

On to TCATCTCTCAATGTAGTCCTGG, for which the sensor-assay potency score (higher = more potent) turned out to be 0.0167.

As to ATTGCTGTCGGTCATCTCCATT, the sensor-assay potency score (higher = more potent) is -1.29.

The sequence AACAGCAGCACCGTGATCCAGA yielded a sensor-assay potency score (higher = more potent) of -0.665.

As for TATGATAGGAGTCCTGATGGGC, the sensor-assay potency score (higher = more potent) is -0.477.

In turn, TCTTTTGGAAACAACCTCCATT registered a sensor-assay potency score (higher = more potent) of -0.288.

Sequence TTTTGGTCCATTGCTGTCGGTC gave a sensor-assay potency score (higher = more potent) of -1.13.

Turning to TTGACGACGATTTCCTTGCCGT, the sensor-assay potency score (higher = more potent) was -0.222.

The sequence TTCCAGTCTGTTCTGGTCCAGG registered a sensor-assay potency score (higher = more potent) of -1.18.

Sequence TTGGAAACAACCTCCATTCTTC showed a sensor-assay potency score (higher = more potent) of 0.406.

In turn, TTGTCGATCACGAAGAGCCCTC registered a sensor-assay potency score (higher = more potent) of -0.543.

Sequence TTCTTTTGGAAACAACCTCCAT displayed a sensor-assay potency score (higher = more potent) of -0.965.

For the next assay, the target named is GALNT7. Described as above. Conditions: shRNA.
TTCGTGCTTGAATTAAACCTTC registered a sensor-assay potency score (higher = more potent) of -0.485.

The sequence TTTAATTACACTGTGGACTGTT had a sensor-assay potency score (higher = more potent) of 0.94.

TTCATTGATTCTGAAAAGCTGA yielded a sensor-assay potency score (higher = more potent) of -0.364.

Turning to TTATTCTTCTAATAGACTCTAA, the sensor-assay potency score (higher = more potent) is -0.0226.

For TAACTTTTGATCCATCAGCTCC, the sensor-assay potency score (higher = more potent) is -0.72.

In turn, TAATCATAACTTTTGATCCATC gave a sensor-assay potency score (higher = more potent) of -1.43.

The sequence ATTGACATCTCTGTCTTCCCTC gave a sensor-assay potency score (higher = more potent) of 0.3.

TTAAATTTTAAAAACGTGCAGA returned a sensor-assay potency score (higher = more potent) of -0.271.

In turn, TTGACATCTCTGTCTTCCCTCA displayed a sensor-assay potency score (higher = more potent) of -0.191.

In turn, TTCTTTATTACTGAAATCGTCA showed a sensor-assay potency score (higher = more potent) of -0.232.

Sequence TAGACTCTAAGTCCACTTCTAC returned a sensor-assay potency score (higher = more potent) of -0.661.

Another assay deals with GALNT9. The description is as above. Conditions: shRNA.
Turning to TTGTTGTAGGGCTTCCTGGTGC, the sensor-assay potency score (higher = more potent) amounted to 0.157.

The sequence ATAGTAGTCAATGTCGTTGTTG registered a sensor-assay potency score (higher = more potent) of -0.487.

TTTGTCGCTGTCCATGTCCTCC: the sensor-assay potency score (higher = more potent) is -0.772.
